Source: PubChem BioAssay AID449762 (Southern Research Specialized Biocontainment Screening …, 2010)
In all, about 330,000 compounds went through this assay and about 1,900 (0.58%) were called active. Roughly 4% stayed inconclusive and do not appear here. No stated cut-off is given here; in the data, inconclusive means inhibition above about 70% without an active follow-up result; inactive means below that. These entries were drawn from the full list. Entries with a potency or affinity are not part of this list.

Test: M. tuberculosis growth inhibition, HTS (AID 449762);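 further: bacterial growth assessed after seven days of incubation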
Details: M. tuberculosis H37Rv growth inhibition, 7H9 media; at 25 µM; stronger effect = higher value

Compound | inhibition
COc1ccc(-c2csc(-n3ncc(-c4ccccn4)c3N)n2)cc1 | 1.41% (inactive)
Nc1c(-c2cccs2)cnn1-c1nc(-c2ccc(F)cc2)cs1 | -11.5% (inactive)
COc1ccc(-c2n[nH]c(=S)n2CC(C)C)cc1 | -17.2% (inactive)
CN(C)CCCN(C(=O)c1ccc(C(=O)c2ccccc2)cc1)c1nc2cc3c(cc2s1)OCCO3 | 2.4% (inactive)
Cn1cc(C(=O)c2ccccc2C(=O)O)cc1C(=O)C(Cl)(Cl)Cl | 1.33% (inactive)
C=CCNC(=S)NNC(=O)c1cccc2ccccc12 | -8.25% (inactive)
CN(c1ccccc1)S(=O)(=O)c1ccc(C(=O)OCC(=O)NCc2cccs2)cc1 | -2.53% (inactive)
CCN1C(=O)N[C@@H](c2cccc(C(F)(F)F)c2)C(C(=O)OC)=C1C | -2.1% (inactive)
CCN1C(N(C)CCc2cccs2)=N[C@@H](c2ccccc2)C(C(=O)OC)=C1C | -2.75% (inactive)
C=CC[C@@H](Cc1ccc(F)cc1)C(=O)OC[C@H]1CCCN1C(=O)[C@@H](CC=C)CC(=O)N[C@@H](CO)Cc1ccccc1 | -0.18% (inactive)
O=C(SCC(O)C(O)CS)c1cccs1 (stereo unspecified) | -1.44% (inactive)
COc1ccc(C(=O)NN=C2CCCC2)c(OC)c1 | -0.32% (inactive)
O=C(C1CCCCC1)N1CCc2ccccc21 | 0.1% (inactive)
O=C(C1CCC1)N1CCc2cc(S(=O)(=O)N3CCCCC3)ccc21 | -8.32% (inactive)
O=C(Nc1ccncc1)c1cc(-c2cccc(Br)c2)nc2ccccc12 | -13.1% (inactive)
CCn1nc(NS(=O)(=O)c2ccc([N+](=O)[O-])cc2)c2cc3cc(C)ccc3nc21 | 2.04% (inactive)
COc1cccc(C(=O)OC(C)C(=O)Nc2ccc3c(c2)OCO3)c1 (stereo unspecified) | -7.8% (inactive)
COc1ccc(-n2nc(C(=O)NCC(=O)N3CCCCCC3)c3ccccc3c2=O)cc1OC | -4.92% (inactive)
COc1ccc(Cn2cnc3c(N)c(C)c(C)cc32)cc1 | -12.4% (inactive)
COC(=O)CSc1nc(SCc2ccccc2Cl)nc2c1CCCC2 | -6.09% (inactive)
CN(C)c1nc(SCc2ccccc2Cl)nc2c1CCCC2 | 20.2% (inactive)

Compound | inhibition
CC(C)OC(=O)c1nnn(-c2nonc2N)c1CN1CCCCCC1 | -9.91% (inactive)
Cc1ccc(OCc2cc(C(=O)NCCn3cccn3)no2)cc1C | 10.8% (inactive)
COc1ccc(C(=O)NC(NC(=S)Nc2ccc(S(N)(=O)=O)cc2)C(Cl)(Cl)Cl)cc1 (stereo unspecified) | -5.71% (inactive)
Oc1ccc(C2=CCNCC2)cc1O | -1.15% (inactive)
CN1c2ccc([N+](=O)[O-])cc2N(C)C1(C)c1ccccc1 (stereo unspecified) | -1.96% (inactive)
CN1c2ccccc2N(C)C1(C)c1ccccc1 | 4.29% (inactive)
Cc1cc(/C=C2/SC(=S)N(c3cccc(Cl)c3)C2=O)c(C)n1-c1cccnc1 | 59.7% (inactive)
Cc1cc(C=C2C(=O)N(C)C(=S)N(C)C2=O)c(C)n1-c1cccnc1 | -1.48% (inactive)
COc1cccc(CCc2nnc(CCC(=O)N3CCN(Cc4ccccn4)CC3)o2)c1 | -0.82% (inactive)
COc1ccccc1C(=O)c1c(C)c(CCC#N)n2ccccc12 | 2.58% (inactive)
O=C(COC(=O)C12CC3CC(CC(C3)C1)C2)N1CCN(S(=O)(=O)c2ccccc2)CC1 | 6.15% (inactive)
CN(C1CCCCC1)S(=O)(=O)c1ccc(SCC(=O)NC(C)(C)C)nc1 | -0.68% (inactive)
CN1CCN(Cc2cc(Cl)c3cccnc3c2OC(=O)c2cccs2)CC1 | -8.53% (inactive)
CN(C)C(=O)Oc1c(Cl)cc(Cl)c2cccnc12 | 0.5% (inactive)
CN1C(=O)CC(N2CCN(CCN=CC3=C(O)CC(C)(C)CC3=O)CC2)C1=O (stereo unspecified) | 9.46% (inactive)
O=C(CS(=O)(=O)Cc1ccccc1)Nc1ccc(Br)cc1F | -10.1% (inactive)
CCOC(=O)c1c(C)n(OC)c2ccc3c(no[n+]3[O-])c12 | -8.43% (inactive)
COn1c2c(c3c4no[n+]([O-])c4ccc31)CCCC2 | 12.5% (inactive)
Cc1ccc2[nH]c(=O)c(CN(CC3CCCO3)C(=O)c3ccncc3)cc2c1 (stereo unspecified) | 4.74% (inactive)
CCCCCNc1nc(NCCCO)c(C#N)c2c1CN(C)CC2 | 1.69% (inactive)
CN1CCc2c(C#N)c(N3CCCCC3)nc(NCc3ccccc3)c2C1 | 8.6% (inactive)

Compound | inhibition
CC(=O)NC(C)(CC(=O)c1ccccc1)c1ccccc1 (stereo unspecified) | -8.86% (inactive)
S=C(NCCCN1CCOCC1)N(Cc1ccccc1)Cc1ccccc1 | -1.92% (inactive)
Cc1ccccc1Nc1nn2c(=O)c3ccccc3nc2s1 | 4.93% (inactive)
C=CCSc1nn2c(=O)c3ccccc3nc2s1 | 66.1% (inactive)
Cc1nc(SCC(C)C)[nH]c(=O)c1Cc1ccccc1 | -4.67% (inactive)
O=C(OCc1nnc(-c2ccccc2)o1)c1ccccc1 | 3.86% (inactive)
O=C(OCc1nnc(-c2ccccc2)o1)c1ccc([N+](=O)[O-])s1 | 63.8% (inactive)
COc1ccc(OC)c(NC2=NCCCS2)c1 | -1.69% (inactive)
COc1ccc(C(CNC(=O)C(=O)NC2CCCCC2)N2CCN(C)CC2)cc1 (stereo unspecified) | -12.6% (inactive)
COc1ccc(OC)c(N2Cc3ccccc3C2)c1 | 3.42% (inactive)
COc1ccccc1NC(=O)Nc1nc(CC(=O)NCc2c(F)cccc2F)cs1 | 29.2% (inactive)
COc1ccccc1CC(=O)N1CCN(c2ccccc2F)CC1 | 3% (inactive)
O=C(Nc1cccc(S(=O)(=O)N2CCOCC2)c1)c1cc(=O)[nH]c2ccccc12 | -2.49% (inactive)
CN(C)Cc1nc2ccccc2c(=O)n1CC#N | -2.77% (inactive)
N#CCn1c(Cc2ccccc2)nc2ccccc2c1=O | -1.48% (inactive)
CCOCCc1nnc(NC(=O)CS(=O)(=O)c2ccc(C)cc2)s1 | -7.28% (inactive)
COc1ccccc1CN1CCC(n2nccc2NC(=O)CCCc2ccccc2)CC1 | 3.32% (inactive)
CCOC(=O)C1=C(CSc2nc3c(cc2C#N)CN(C)CC3)OC(N)=C(C#N)C1c1ccc(Cl)cc1 (stereo unspecified) | -0.9% (inactive)
COc1ccc(C(CC(=O)NCCCN2CCOCC2)NS(=O)(=O)c2ccc(C)cc2)cc1 (stereo unspecified) | -3.32% (inactive)
